GSTO1 inh: inhibitors of recombinant GSTO1, primary screen, counter-screen for RBBP9 inhibitor project, biochemical, fluorescence polarization | Glutathione S-transferase omega-1 (Homo sapiens), P78417 | activity-based probe fluorescence polarization | inhibition, % at 5.96 µM | hit rate 1.1% among 300,000;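 active = inhibition above the campaign mean inhibition plus 3 SD, cut at about 35% in these data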
Fam108B counter: mouse Fam108B serine hydrolase inhibitors, primary screen, counter-screen for RBBP9 inhibitor project, biochemical, fluorescence polarization; recombinant Fam108B, FP-Rh probe fluorescence polarization; inhibition, % at 9.51 µM; hit rate 0.33% among 300,000; AID 1947, 2009;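 active = inhibition above the screen mean inhibition plus 3 SD, computed separately per campaign, cut at about 18% in these data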;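 also: inhibitors lower polarization as less probe binds the enzyme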
LYPLA2 inh: LYPLA2 inhibitors, primary screen, counter-screen for PME1 inhibitor project, biochemical, fluorescence polarization, FP-Rh probe ABPP; inhibition, % at 5.9 µM; AID 2177, 2009; recombinant LYPLA2; hit rate 0.38% among 320,000;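 active = inhibition above the screen-wide mean plus 3 SD, limit set per campaign, cut at about 26% in these data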
Target sequence (O95372 whole entry, looked up): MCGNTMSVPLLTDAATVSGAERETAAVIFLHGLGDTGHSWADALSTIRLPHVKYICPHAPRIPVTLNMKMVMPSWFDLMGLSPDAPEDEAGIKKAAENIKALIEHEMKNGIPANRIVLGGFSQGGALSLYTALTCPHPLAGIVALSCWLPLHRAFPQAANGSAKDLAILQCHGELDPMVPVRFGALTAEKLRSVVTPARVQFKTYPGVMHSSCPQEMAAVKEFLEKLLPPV
PME-1 inh: PME-1 inhibitors via competitive probe labeling, primary screen, biochemical, fluorescence polarization, FP-Rh probe, HTS; hit rate 0.53% among 320,000; Protein phosphatase methylesterase 1 (Homo sapiens), Q9Y570; inhibition, % at 5.9 µM; recombinant PME-1; AID 2130, 2009;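 active = inhibition above the campaign mean of all compounds plus 3 SD, cut at about 26% in these data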;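 also: competitive labeling of PME-1 active site by serine hydrolase directed probe; inhibitors block probe labeling so polarization falls and inhibition rises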
LYPLA1 counter: LYPLA1 inhibitors, primary screen, counter-screen for PME1 inhibitor project, biochemical, fluorescence polarization, FP-Rh probe ABPP; Acyl-protein thioesterase 1 (Homo sapiens), O75608; recombinant LYPLA1; inhibition, % at 5.9 µM; hit rate 0.16% among 320,000; AID 2174, 2009;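 active = inhibition above the mean of all tested compounds plus 3 SD, set per campaign, cut at about 14% in these data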;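 also: inhibitors block serine hydrolase probe labeling of LYPLA1 so polarization falls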
Target sequence (O75608 whole entry, looked up): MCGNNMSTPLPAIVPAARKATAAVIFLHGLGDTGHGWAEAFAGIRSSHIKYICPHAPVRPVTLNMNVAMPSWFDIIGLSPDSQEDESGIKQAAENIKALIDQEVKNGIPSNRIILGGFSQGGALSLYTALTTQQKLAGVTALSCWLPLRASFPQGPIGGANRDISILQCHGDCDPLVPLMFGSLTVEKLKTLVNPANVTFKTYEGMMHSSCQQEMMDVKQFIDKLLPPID
PAD4 FP inh: human PAD4 inhibitors, primary screen, biochemical, fluorescence polarization, 1536-well format; inhibition, % at 6.36 µM; hit rate 0.41% among 330,000; recombinant PAD4, RCA probe fluorescence polarization;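 active = percent inhibition above a cutoff equal to the mean of all tested compounds plus 3 SD, cut at about 15% in these data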
Each line names hits and unclear results; the compound was inactive in the other large screens. A selection: hits, their analogues and other compounds. The true share with any hit is near 1.8%.

COc1cc(/C=C2\CC/C(=C\c3cc(OC)c(OC)c(OC)c3)C2=O)cc(OC)c1OC	none
O=C(CCCN1C(=O)c2cccc3cccc(c23)C1=O)NCc1ccco1	none
CC(=O)c1ccc(NC(=O)CSc2nnc(-c3ccco3)c(-c3ccco3)n2)cc1	GSTO1 inh 35
COc1ccc(/C=N/NC(=O)c2nn(-c3ccccc3)c(=O)c3c(N)scc23)cc1	GSTO1 inh 53
CN(CC(=O)Nc1cccc(F)c1)C(=O)c1ccccc1Sc1ccccc1C#N	none (no result: GSTO1 inh, Fam108B counter)
CCOC(=O)c1c(C2CC2)csc1NC(=O)COC(=O)CCS(=O)(=O)c1ccc(C)cc1	GSTO1 inh 37
O=C1NCCCC2c3cc(O)c4ccccc4c3OC12N1CCCCC1 (stereo not drawn)	GSTO1 inh 80.6, PAD4 FP inh 33.6
O=C(NNc1nc2c(F)cccc2s1)c1ccc(F)cc1	none
CC(=O)Oc1ccc(-c2cc3ccccc3oc2=O)cc1	none
CC1CCCN(C(=O)c2ccc(S(=O)(=O)N3CCC(c4nc5ccccc5s4)CC3)cc2)C1 (stereo not drawn)	none
CCOc1ccc(NS(=O)(=O)c2ccc3[nH]cc(C(=O)N(CC)CC)c(=O)c3c2)cc1	GSTO1 inh 36
O=C1c2cccc(OCC(=O)N3N=C(c4cccs4)CC3c3ccc(F)cc3)c2CCN1Cc1cccnc1 (stereo not drawn)	LYPLA2 inh 38
C/C(=N\Nc1cccc([N+](=O)[O-])c1)c1ccccc1O	PME-1 inh 45
COc1cccc(Cn2nnc3c(=O)[nH]c(C4CCCN(C(=O)c5ccccc5Cl)C4)nc32)c1 (stereo not drawn)	PME-1 inh 58
O=c1oc2c3c4c(cc2s1)CCCN4CCC3	GSTO1 inh 51
CCCNC(=O)CSc1n[nH]c(=O)n1CCc1ccccc1	none
Cc1c(C(=O)OC/C(O)=C(\C#N)c2nc3ccccc3[nH]2)oc2ccccc12	PME-1 inh 31.5
ClCc1nnc(-c2ccccc2)o1	GSTO1 inh 102.3
CC(C)c1ccc(NC(=O)CN2C(=O)NC(C)(C3CC3)C2=O)cc1 (stereo not drawn)	none (no result: GSTO1 inh, Fam108B counter)
O=C(O)c1cccc(NC(=S)NC(=O)c2ccc(-c3ccc(Cl)cc3)o2)c1	LYPLA2 inh 28.2
O=C(O)c1cccc(N2C(=O)c3ccc4c5c(ccc(c35)C2=O)C(=O)N(c2cccc(C(=O)O)c2)C4=O)c1	none
O=[N+]([O-])c1cc(O)c2ncccc2c1	GSTO1 inh 36.7
CCOC(=O)c1cnn(CCOC(=O)c2ccccc2)c1NC(=O)c1ccccc1	none
O=C(CSc1nnc(-c2ccccn2)n1Cc1ccco1)c1ccc(Cl)cc1	GSTO1 inh 35.1
O=C(NC1CC1)c1ccc2c(c1)S(=O)(=O)c1cc(Cl)ccc1C2=O	PAD4 FP inh 19.9 (no result: GSTO1 inh, Fam108B counter)
Cc1ccccc1CC(=O)Nc1ccon1	none
O=C(CCS(=O)(=O)c1cc(Br)cc2c1N(C(=O)C1CC1)CC2)N1CCN(c2ccccn2)CC1	none
c1cc2c3c(cccc3c1)NC1(CCCCC1)N2	none
Cc1cc(=O)[nH]c(SCC(=O)Nc2cccc(S(=O)(=O)N3CCOCC3)c2)n1	none (no result: GSTO1 inh, Fam108B counter)
Cc1nn(C)c2ncc(C(=O)c3ccccc3O)cc12	none
c1ccc(Nc2cccc(Nc3ccccc3)c2)cc1	none
CC(C)c1ccc(-c2nc(N3CCCCC3)[nH]c(=O)c2C#N)cc1	none
COC(=O)c1ccc(NC(=O)Nc2ccc(OC)cc2)cc1	PME-1 inh 29
Cc1nn(-c2ccccc2)c(N2CCCC2)c1/C=N/NC(=O)c1cc(-c2ccccc2)nc2ccccc12	none
CCc1ccc2[nH]c(O)c(N=NC3=NC(=O)CS3)c2c1	PME-1 inh 32
CCC(C)(C)C1CCC2(CC1)NC(=O)N(CC(=O)NCCc1ccc(OC)c(OC)c1)C2=O (stereo not drawn)	none (no result: GSTO1 inh, Fam108B counter)
C=CCn1c(=O)[nH]c2nc3cc(N=CN(C)C)c(C)cc3nc2c1=O	none
COc1ccccc1Nc1ccc(N)cc1	GSTO1 inh 35.4
O=c1[nH]c(C2CCCN(S(=O)(=O)c3ccccc3)C2)nc2c1nnn2Cc1ccccc1 (stereo not drawn)	PME-1 inh 33
NC(=O)c1ccc(Oc2ccc3ccc(=O)oc3c2)c([N+](=O)[O-])c1	LYPLA2 inh 38
CCOc1cc(/C=C2\N=C(SCC)SC2=O)cc([N+](=O)[O-])c1OC(C)=O	PME-1 inh 35.0
CC(=O)N(C)C1=C(N2CCOCC2)C(=O)c2ccccc2C1=O	GSTO1 inh 59
O=c1cccc(-c2ccccc2)[nH]1	none
Nc1ccc2oc(-c3cc(Br)ccc3Cl)nc2c1	PME-1 inh 27.6
CC(=O)Nc1ccc(OCc2nnc(-c3ccc(Cl)cc3)o2)cc1	none
CCN(CC)S(=O)(=O)c1ccc(Cl)c(NC(=O)COC(=O)c2cccn2C)c1	PME-1 inh 32.9
COc1cccc2c1OC1(C)CC2NC(=O)N1c1cccc(C(=O)N2CCN(c3ccccc3)CC2)c1 (stereo not drawn)	none
O=C1CC(c2ccc(O)c(O)c2)Oc2c1ccc(O)c2O (stereo not drawn)	GSTO1 inh 44
Cc1ccc(S(=O)(=O)c2ccccc2)cc1S	PAD4 FP inh 36
O=C(c1ccc(Cn2c(=S)[nH]c3ccc(N4CCOCC4)cc3c2=O)cc1)N1CCN(c2ccc(F)cc2)CC1	none
O=c1cc(-c2ccc(C3CCCCC3)cc2)[nH][nH]1	none
CCOc1c(O)ccc(/C=C2\SC(=S)NC2=O)c1[N+](=O)[O-]	GSTO1 inh 56
O=c1[nH]c(C2CCN(S(=O)(=O)c3ccc(F)cc3)CC2)nc2c1nnn2Cc1ccc2c(c1)OCCO2	PME-1 inh 32
Cc1cccc2cc(C#N)c(SCC#N)nc12	PME-1 inh 30.9
CC(=O)C(C(C)=O)C1(O)C(=O)c2ccccc2C1=O	GSTO1 inh 75
COc1cc2[nH]c3c(N4CCN(c5ccc(Cl)cc5)CC4)ncnc3c2cc1OC	PME-1 inh 28.3
CC1CCCCN1S(=O)(=O)c1ccc(C(=O)Nc2ccccc2-c2nc3ccccc3s2)cc1 (stereo not drawn)	none
COC(=O)c1cc(C)[nH]c2c(C)cc3nc4ccccc4c3c12	none
NC(=S)N/N=C/c1cccc(O)c1O	GSTO1 inh 84
O=C1C2C3C=CC(C2C(=O)N1c1ccccc1O)C1C2C(=O)N(c4ccccc4O)C(=O)C2C31 (stereo not drawn)	none
COc1ccc(N(CC(O)Cn2nnc3ccccc32)S(=O)(=O)c2ccc(C)cc2)cc1 (stereo not drawn)	none
O=C1Nc2cc(C(F)(F)F)ccc2N2CCCCC12 (stereo not drawn)	none
Cc1ccc(Sc2ccc(NC(=O)CCl)cc2)cc1C	GSTO1 inh 78
